Bioassay records: PubChem BioAssay, several laboratories
Ba/F3 V617F tox – lowers viability of Ba/F3 cells expressing EpoR and JAK2V617F; ATP luminescence; inhibition, % at 5.6 µM; 1.1% of 220,000 active;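 active means inhibition above the campaign mean plus 3 SD over all tested compounds, cut at about 24% in these data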;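 further: cytokine-independent growth of Ba/F3 cells driven by EpoR plus mutant JAK2; 0% = DMSO-treated cells and 100% = JAK inhibitor I control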
APP 5UTR inh – APP translation inhibition. inhibition, % at 2 µM. 0.82% of 190,000 active. SH-SY5Y APP 5'UTR-luciferase reporter, luminescence. AID 1285;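 active means inhibition above a set limit, derived from the sample mean plus 3 SD, cut at about 45% in these data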
BaF3 tox – parental Ba/F3 viability inhibition as JAK2V617F counter-screen. CellTiter-Glo ATP luminescence. inhibition, % at 5.6 µM. 1.1% of 220,000 active. AID 1486;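 active means inhibition above a per-campaign cutoff, the mean inhibition of all tested compounds plus 3 SD, cut at about 27% in these data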;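 further: 0% = DMSO wells and 100% = JAK Inhibitor I control wells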
KLF5 inh – suppresses KLF5 promoter-driven expression; DLD-1 KLF5 promoter-luciferase reporter, luminescence; AID 1700; 0.23% of 290,000 active; inhibition, % at 5 µM;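 active means inhibition above a per-plate limit of that plate's mean compound inhibition plus 3 SD, cut at about 60% in these data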;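 further: 0% = DMSO wells and 100% = LY294002 at 200 µM; higher means less KLF5 promoter-driven luciferase light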
IEC-6 cytotox – counter-screen for KLF5 inhibitors: cytotoxicity in IEC-6 cells. 0.78% of 290,000 active. IEC-6 cytotoxicity, luminescence viability. inhibition, % at 5 µM; in the data active means inhibition above about 22%;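 further: 0% = plate median of test compound wells and 100% = cytotoxic reference compound wells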
An asterisk follows results filed as active. The list is not random: actives were taken first. Their share in the collection is about 1.9%.

Results for CC(C)CN1C(=O)NC(NC(=O)c2ccco2)(C(F)(F)F)C1=O (stereo unspecified) ?
Ba/F3 V617F tox: 0.2; APP 5UTR inh: 5.0; BaF3 tox: 95.0*; KLF5 inh: -24.7; IEC-6 cytotox: -0.6

Results for C=C(C)COc1ccc(-c2nc(N)ncc2-c2ccc(Cl)cc2)c(O)c1 ?
KLF5 inh: -3.4; IEC-6 cytotox: -4.4

What do the screens show for `Cc1onc(-c2ccccc2)c1C(=O)Nc1ccccc1N1CCOCC1`?
Ba/F3 V617F tox: 0.6; APP 5UTR inh: -8.6; BaF3 tox: 5.9; KLF5 inh: -20.1; IEC-6 cytotox: -1.5

What do the screens show for `CCOC(=O)c1ccc(-c2c(-c3ccc4c(c3)OCO4)noc2-c2ccsc2)cc1F`?
KLF5 inh: -0.7; IEC-6 cytotox: -0.2

What do the screens show for `COc1cccc(NC(=O)COc2ccc(C(=O)N3CCN(C)CC3)cc2)c1`?
KLF5 inh: 8.5; IEC-6 cytotox: 1.7

Results for O=C(N/N=C/c1sc2ccccc2c1O)c1cccc2ccccc12 ?
Ba/F3 V617F tox: -3.8; APP 5UTR inh: 48.5*; BaF3 tox: 6.1; KLF5 inh: -9.6; IEC-6 cytotox: 6.6

How did Cc1ccc(CCN2C(=O)c3ccccc3C2C(=O)NCc2cccnc2)cc1 (stereo unspecified) do in these assays?
Ba/F3 V617F tox: 3.4; APP 5UTR inh: -24.6; BaF3 tox: 9.8; KLF5 inh: -5.4; IEC-6 cytotox: 4.4

How did Cc1nn(-c2ccccc2)c(Cl)c1C(=O)NCC(C)C do in these assays?
Ba/F3 V617F tox: -4.7; APP 5UTR inh: 76.7*; BaF3 tox: -1.5; KLF5 inh: -41.2; IEC-6 cytotox: -4.8

What do the screens show for `Cc1cccc(OCc2n(CC(=O)OC3CC(C)CCC3C(C)C)c3ccccc3[n+]2C)c1` (stereo unspecified)?
Ba/F3 V617F tox: 101.4*; APP 5UTR inh: -32.5; BaF3 tox: 88.3*; KLF5 inh: -15.8; IEC-6 cytotox: -0.5

Results for COc1cc(C(=O)N2CCN(c3cc(Cl)ccc3Cl)CC2)cc(OC)c1OC ?
Ba/F3 V617F tox: 64.5*; APP 5UTR inh: -2.2; BaF3 tox: 62.6*; KLF5 inh: 49.4; IEC-6 cytotox: 60.9*

How did Oc1ccccc1-c1cc(C(F)(F)C(F)F)nc(-c2ccccc2)n1 do in these assays?
Ba/F3 V617F tox: -0.9; APP 5UTR inh: -1.4; BaF3 tox: 0.0; KLF5 inh: 1.0; IEC-6 cytotox: -7.9

How did CN1CCc2c(sc(NC(=O)Cc3ccccc3)c2C(N)=O)C1 do in these assays?
KLF5 inh: -15.6; IEC-6 cytotox: 3.8

How did Cc1ccc2c(CC(=O)NCCc3ccc(S(N)(=O)=O)cc3)coc2c1 do in these assays?
Ba/F3 V617F tox: -2.0; BaF3 tox: 4.2; KLF5 inh: 19.1; IEC-6 cytotox: 2.5

What do the screens show for `COc1ccc(/C=N/Nc2nnc(C)n2N)cc1OC(C)=O`?
KLF5 inh: -25.9; IEC-6 cytotox: -6.8

What do the screens show for `CCCCCCCCCCCCCCCC[n+]1cccc(C(=O)N(CC)CC)c1`?
Ba/F3 V617F tox: 59.1*; APP 5UTR inh: 12.5; BaF3 tox: 62.1*; KLF5 inh: -3.7; IEC-6 cytotox: 2.0

Results for COc1cc([N+](=O)[O-])cc(/C=N/NC(=O)c2ccc(NC(=O)c3ccc(C)cc3)cc2)c1O ?
Ba/F3 V617F tox: -1.0; APP 5UTR inh: 86.7*; BaF3 tox: 1.3; KLF5 inh: -7.2; IEC-6 cytotox: -4.8

How did O=C(NCC1CCCN(Cc2ccccc2F)C1)c1cccc(C(F)(F)F)c1 (stereo unspecified) do in these assays?
Ba/F3 V617F tox: 6.7; APP 5UTR inh: -17.9; BaF3 tox: 6.0; KLF5 inh: 5.6; IEC-6 cytotox: 5.1

Results for Cc1cc(Br)ccc1NC(=O)CNC(=O)Cn1ncc(Cl)c(Cl)c1=O ?
Ba/F3 V617F tox: 2.7; APP 5UTR inh: 96.2*; BaF3 tox: 7.6; KLF5 inh: 7.8; IEC-6 cytotox: 6.4

How did CCOc1cc(N2CCOCC2)c(OCC)cc1NC(=O)c1cc(-c2ccco2)nc2ccccc12 do in these assays?
Ba/F3 V617F tox: 0.7; APP 5UTR inh: 48.8*; BaF3 tox: 7.7; KLF5 inh: -11.7; IEC-6 cytotox: 1.5

How did Cc1ccc(N=C2NC(=O)/C(=C\c3ccsc3)S2)c(C)c1 do in these assays?
Ba/F3 V617F tox: -3.3; APP 5UTR inh: 18.0; BaF3 tox: 0.5; KLF5 inh: -7.3; IEC-6 cytotox: 3.5

What do the screens show for `C/C(=N\NC(=O)COc1ccccc1-c1ccccc1)c1ccccn1`?
Ba/F3 V617F tox: 1.4; APP 5UTR inh: 62.0*; BaF3 tox: 5.0; KLF5 inh: 27.6; IEC-6 cytotox: 12.4

Results for O=[N+]([O-])c1ccc2c(c1N1CCCCC1)=NC1(CCCCC1)[N+]=2[O-] ?
Ba/F3 V617F tox: -4.6; BaF3 tox: 0.2; KLF5 inh: -20.6; IEC-6 cytotox: -7.4
